GPR151 ag = activators of human GPR151, primary screen, cell-based, PathHunter beta-arrestin, luminescence. G-protein coupled receptor 151 (Homo sapiens), Q8TDV0. PathHunter beta-arrestin GPR151 cells. activation, % at 11.2 µM. hit rate 1% among 650,000; in the data active = activation above about 4.9%;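 note: 0% = median of compound wells and 100% = cells with positive control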
TEAD-YAP inh = TEAD-YAP interaction inhibition, primary screen, TEAD-YAP interaction inhibitor project, luminescence, HEK-TIYL cells; inhibition, % at 9.12 µM; AID 1259422, 2018; hit rate 1.4% among 640,000; TEAD-Gal4/YAP UAS-luciferase luminescence; in the data active = inhibition above about 32%;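 note: 0% = median of test compound wells and 100% = reference inhibitor wells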
MITF inh = MITF inhibitors, primary screen, biochemical, AlphaScreen, human; AID 1259374, 2018; hit rate 0.91% among 650,000; inhibition, % at 2.6 µM; AlphaScreen MITF homodimerization, bead proximity signal; in the data active = inhibition above about 50%;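 note: 0% = vehicle wells with protein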
FBW7 activator = FBW7 E3 ligase activators, primary screen, biochemical, AlphaScreen, human. F-box/WD repeat-containing protein 7 (Homo sapiens), Q969H0. AlphaScreen FBW7–phospho-cyclin E peptide binding, activator screen. normalized activity (activation), % at 26.1 µM. hit rate 0.13% among 650,000. AID 1259310, 2017; in the data active = normalized activity above about 1.9%;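 note: purified mutant Fbw7 with reduced substrate affinity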
* marks the source's active call; other numbers are inactive results. The list is not random: actives were taken first. Their share in the collection is about 3.5%.

For C=CCNC(=S)NNC(=O)c1ccccc1O the results were GPR151 ag -0.4, TEAD-YAP inh 88.6*, MITF inh -3.0 and FBW7 activator -1.7.
`Clc1cccc(-c2cnn3c(NCc4ccco4)ccnc23)c1` gave GPR151 ag -2.0, TEAD-YAP inh 18.0, MITF inh 11.3 and FBW7 activator 2.0*.
For CC(=O)Nc1ccc(Nc2nc(Nc3nccc4ccccc34)nc3c2ncn3C(C)C)cc1 the results were GPR151 ag 0.9, TEAD-YAP inh 45.2*, MITF inh 5.4 and FBW7 activator -0.1.
For CNC(=O)/C(C#N)=C/c1c(Oc2cc(C)cc(C)c2)nc2ccccn2c1=O the results were GPR151 ag -6.2, TEAD-YAP inh 32.1*, MITF inh 18.4 and FBW7 activator -0.1.
`O=C(COc1ccccc1)N1CCN(c2ccc(Nc3ccncc3)nn2)CC1` gave GPR151 ag 1.8, TEAD-YAP inh -4.8, MITF inh 2.1 and FBW7 activator 2.0*.
CN(C)c1ccc(-c2ccc(OC3CCN(CCc4ccccn4)CC3)cc2)cn1 was read as GPR151 ag 0.8, TEAD-YAP inh 52.9*, MITF inh 9.9 and FBW7 activator -0.3.
For CCN1CCN(C(=O)CN(Cc2ccc(F)cc2)S(=O)(=O)c2ccccc2)CC1 the results were GPR151 ag -0.6, TEAD-YAP inh -5.2, MITF inh -10.5 and FBW7 activator 0.1.
For N=S(=NS(=O)(=O)c1ccccc1)(c1ccccc1)c1ccccc1 the results were GPR151 ag -0.7, TEAD-YAP inh 1.0, MITF inh -10.5 and FBW7 activator 0.0.
Cc1cnc(Nc2ccccc2)nc1Nc1ccc(N2CCOCC2)cc1 was read as GPR151 ag 0.8, TEAD-YAP inh 61.9*, MITF inh 3.4 and FBW7 activator -0.1.
`O=C(Nc1ccc(N2CCOCC2)cc1)c1ccc(N2CCCCC2)c([N+](=O)[O-])c1` gave GPR151 ag -0.3, TEAD-YAP inh 0.4, MITF inh 15.3 and FBW7 activator -0.2.
CNC(=O)c1ccccc1Nc1cc(Nc2cccc(C)n2)ncc1C(F)(F)F was read as GPR151 ag 0.1, TEAD-YAP inh 82.2*, MITF inh 1.6 and FBW7 activator 0.0.
For Cc1ccc2nc(-c3ccccc3)[nH]c2c1 the results were GPR151 ag -11.4, TEAD-YAP inh 50.9*, MITF inh -0.6 and FBW7 activator -0.1.
`CCOC(=O)c1ccc(NC(=O)/C(C#N)=C/c2ccc(C3CC3C)o2)cc1` (stereo unspecified) gave GPR151 ag 1.2, TEAD-YAP inh 41.3*, MITF inh 12.9 and FBW7 activator 0.2.
Screening COc1cc(/C=C(\C#N)C(=O)c2ccc(O)c(O)c2)cc(I)c1O returned GPR151 ag -0.6, TEAD-YAP inh -1.3, MITF inh 84.9* and FBW7 activator -0.2.
Screening C=CCOC(=O)C1=C(C)NC2=C(C(=O)CCC2)C1c1cc(OC)c(OC)cc1[N+](=O)[O-] (stereo unspecified) returned GPR151 ag 1.6, TEAD-YAP inh 31.9*, MITF inh 10.5 and FBW7 activator -0.6.
For CCN(CC)C(=O)N1c2ccccc2CCc2ccccc21 the results were GPR151 ag 1.0, TEAD-YAP inh 41.9*, MITF inh -1.4 and FBW7 activator -0.1.
`CCOC(=O)C1C2C=CC3(CN(c4ccccc4Br)C(=O)C13)O2` (stereo unspecified) gave GPR151 ag 0.2, TEAD-YAP inh 2.8, MITF inh 11.4 and FBW7 activator 0.0.
For Nc1c(C(=O)c2ccc(Br)cc2)sc2nc3c(c(-c4ccco4)c12)CCCCC3 the results were GPR151 ag 2.7, TEAD-YAP inh 1.4, MITF inh -3.3 and FBW7 activator 0.0.
For COc1cc(CC(=O)OCC(=O)c2ccc3c(c2)OCCO3)cc(OC)c1OC the results were GPR151 ag 1.9, TEAD-YAP inh 52.2*, MITF inh -4.7 and FBW7 activator 0.0.
Screening Cc1cc(/C=C2\SC(=Nc3ccccc3Cl)NC2=O)c(C)n1-c1ccccc1 returned GPR151 ag 2.2, TEAD-YAP inh 48.2*, MITF inh -2.0 and FBW7 activator -0.1.
For O=C(CCNC(=O)c1ccccc1Cl)NCCCN1CCOCC1 the results were GPR151 ag 1.4, TEAD-YAP inh 3.3, MITF inh -3.6 and FBW7 activator 0.1.
O=C(Nc1cc(Oc2ccccc2)cc([N+](=O)[O-])c1)c1nn2c(C(F)(F)F)cc(-c3ccccc3)nc2c1Cl was read as GPR151 ag -0.9, TEAD-YAP inh 8.6, MITF inh 5.6 and FBW7 activator -0.1.
COc1cccc(C(=O)N2CC(=O)Nc3ccccc32)c1 was read as GPR151 ag -0.7, TEAD-YAP inh 42.3*, MITF inh -13.9 and FBW7 activator 0.1.
For Cc1cc(S(=O)(=O)NCc2ccncc2)c(C)c(C)c1C the results were GPR151 ag 2.3, TEAD-YAP inh 43.4*, MITF inh -1.0 and FBW7 activator 0.1.
O=C(c1cccc([N+](=O)[O-])c1)N1CCN(c2cccc(Cl)c2)CC1 was read as GPR151 ag 0.6, TEAD-YAP inh 13.4, MITF inh 8.4 and FBW7 activator 0.5.
CC1(C)N=C(N)N=C(N)N1c1cc(Cl)ccc1Oc1ccc(Br)c2ccccc12 was read as GPR151 ag 1.4, TEAD-YAP inh -3.6, MITF inh -9.7 and FBW7 activator 0.0.
`CN(C)c1cc2c(c(N(C)C)c1)C(=O)c1ccccc1C2=O` gave GPR151 ag -1.9, TEAD-YAP inh -1.3, MITF inh 54.2* and FBW7 activator -0.9.
O=C(O)c1ccccc1-c1cc(C(=O)O)c2cc(Br)ccc2n1 was read as GPR151 ag -0.7, TEAD-YAP inh 11.3, MITF inh 1.1 and FBW7 activator -0.1.
`Clc1ccc(-n2cc(-c3ccccc3)c3c(NCCCN4CCOCC4)ncnc32)cc1` gave GPR151 ag -0.3, TEAD-YAP inh 2.8, MITF inh 3.5 and FBW7 activator 0.0.
`COc1ccc(NC(=O)CN2C(=O)C(C)Oc3ccc(C)cc32)cc1` (stereo unspecified) gave GPR151 ag -1.5, TEAD-YAP inh 5.1, MITF inh 22.7 and FBW7 activator 0.2.
Screening CCOc1ccc(NC(=O)c2ccc(F)c(S(=O)(=O)N3CCN(C4CCCCC4)CC3)c2)cc1 returned GPR151 ag 1.6, TEAD-YAP inh 34.5*, MITF inh 0.2 and FBW7 activator 0.0.
`O=C(CCc1nc2ccccc2s1)c1ccccc1` gave GPR151 ag 0.1, TEAD-YAP inh -17.8, MITF inh 18.3 and FBW7 activator 2.0*.
For Cc1ccc(S(=O)(=O)Nc2cccc(C(=O)NCC3CCCO3)c2)cc1 (stereo unspecified) the results were GPR151 ag 0.2, TEAD-YAP inh 13.6, MITF inh 2.0 and FBW7 activator -0.1.
For CC(C)NC(=O)c1cc(=O)[nH]c2ccc(S(=O)(=O)N3CCCCCC3)cc12 the results were GPR151 ag -1.0, TEAD-YAP inh 4.3, MITF inh 10.4 and FBW7 activator 0.5.
